The first assay concerns PPARg:RXRa IVT, anti-PPARg (NR concentration 270 nM, RXRa partner concentration 90 nM). The assay is described as follows: PBM binding z-score (relative to random genomic background probes); higher = stronger binding; sequences stand for … in GC…GCGATTGACAGCGTAGAATGAAGG
The essentials: (§1)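 Random background probes are the reference for binding z-scores. These scores derive from regression-normalized fluorescence on custom Agilent 4×180K protein-binding microarrays incubated 1 h with ligand-free nuclear receptor dimers. Binding was detected with antibodies against each partner (one per run).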
As to TCTAGCAGGCCAGAGGGTCACACAAGAGGTACGG, the PBM binding z-score came to 1.38.
Still for that read-out and setting: under AGTCAAAGTTCACTTGGTAACGTAAGATTCAGCT stands 2.42; under CCGACTGGGGCAGAAAGGTTACCATGCCATCCGG, 2.43; under GCTCGGAGGACACGGTCAGAGCTTTGTCCGTAGA, -0.07.
Regarding CCTATTAGTTGACCATAAGGTCAACCGAAGCTCG, the PBM binding z-score was 2.48.
Still for that read-out and setting: under AGTCAAAGCTCATCTAGGTAACGTAAGATATGCT stands 1.71; under TCTAGTTGGTCACGAAGGTCACACACGACGGGTA, 4.36; under TCAGATAGGTAATACAGGTGAAAGTCGGCATCTA, 1.82.
On to CAGCCTAGGTCGGGGCCAGTATAGGAGGAACGTT, for which the PBM binding z-score was -0.678.
The same measure, in the same setting: the same measure for CGAACTAGATCAAGGACAGTGAATCTCCGCACGC: 0.649.
Still for that read-out and setting: the same measure for CGTCCAAGGTCAAGGTCAGCGAAAGAGACTCGAA: 4.71.
The same measure, in the same setting: under CAGCCTAGGTCAAGGCCAGTATAGGAGGAACGTT stands 2.33.
Sequence ATACCAAGGTGATCGTGAGGTGGTTGATACTAAC showed a PBM binding z-score of 0.996.
The same measure, in the same setting: the same measure for CAAACTAGGTCGCAGAGGTCAAAGTCCGTGCGTA: 7.05; for ATCTCTAAGTAAGACTCAGTTCAGTGAAGAACGC: 0.218.
As to CGTCAAAGTTCAACTAAGGTAACGGAAAGCACGC, the PBM binding z-score is 2.18.
The same measure, in the same setting: under TCTTGTAGATTAAAGGTTAAGAAAGCCGAAGCCT stands 2.24; under TCGTATAGGTAAAGGTGAAAGTCGAACGATATGA, 2.57.
The same measure, in the same setting: the same measure for CCTGCTAGGTCAATGGTCAACTAAAGCAGCTCGC: 4.58; for TCTCGGACGACACGAAGGTCAGAGCTTTCCAGAG: 0.576; for AAAGACAGGTGATGAAGGTAACTCAGGCTATCAT: 0.744.
The same measure, in the same setting: under TCTTGTAGTTCAGCAGGTTAAGAAAGCTGGCCAA stands 0.541; under TAGAGTAGGTTAGTCGGGGCATTCAGCCAACATA, 3.62.
Turning to CGTCCAAGGTCAGAGAGGTAAGTGAATGCCGAGT, the PBM binding z-score was determined as 2.1.
The same measure, in the same setting: the same measure for CCGACTGTGGCAAAGGTTACCATACTCAGTACGA: 3.83; for CAGCCGAGGTCAGGGCCAGTATAGGAGGAACGTT: 3.21.
On the same count and under the same terms, the same measure for CCAACTAGGTCAAGGTCAAAGTCGGTTTGTGCCA: 8.03; for CCTAGCAGGCCCATCTGGGTCACTCAAGGCTTGA: 2.42.
In turn, CATCAAAGTTCAACTAAGGTAACGTAAAGCACGC came in with a PBM binding z-score of 1.94.
On the same count and under the same terms, under ACTAGCTGGTCAGCTGAGGTCACACACAATTCGG stands 1.83.
TCTTGTAGATCAACAGGAGGTTGAGAAAGATCGA showed a PBM binding z-score of 0.267.
Sequence CTACCAAGGTGAACAAGGTCGTGGATTACTATTC gave a PBM binding z-score of 3.01.
Same read-out and setting: the same measure for ACTCGGAGGACAAAGGTCAGAGCTACGCCAGTGA: 3.72; for TCTTGTAGATCAATAGAGTTTAAGAAAGTGCGCT: 0.625; for TAGCCCAGGTCATGCGGGCCAGTATAGTGTCGGC: 2.57.
The same measure, in the same setting: the same measure for AGAACAAGGGCAATGAGTTGATAGCACGGGTGGC: 1.75; for CCTACTGGGCCACGAAAGGTCATTGAATCAGTGA: 5.52; for GCTTGTTGATCAAGGTTAAGAAAGACTAAGCTAA: 0.134.
CCTACTGGGCCAAGGACATTGATCAGTCAAAGCA returned a PBM binding z-score of 3.05.
On the same count and under the same terms, the same measure for AGAATGAGGTTATACCTAGATCAGGGAAGAAAGT: 2.02.

In a further assay the test system is PPARg DBDmut:RXRa IVT, anti-PPARg (DBD mutation: PPARg1 K132A/R137A, NR concentration 270 nM, RXRa partner concentration 90 nM). The description is as above. Summed up: as §1
On to TCTAGCAGGCCAGAGGGTCACACAAGAGGTACGG, for which the PBM binding z-score was -0.514.
As to AGTCAAAGTTCACTTGGTAACGTAAGATTCAGCT, the PBM binding z-score amounted to 1.28.
Same read-out and setting: under CCGACTGGGGCAGAAAGGTTACCATGCCATCCGG stands -1.53.
Same read-out and setting: under GCTCGGAGGACACGGTCAGAGCTTTGTCCGTAGA stands -1.69; under CCTATTAGTTGACCATAAGGTCAACCGAAGCTCG, 2.56.
Same read-out and setting: the same measure for AGTCAAAGCTCATCTAGGTAACGTAAGATATGCT: 0.357; for TCTAGTTGGTCACGAAGGTCACACACGACGGGTA: 1.5.
For TCAGATAGGTAATACAGGTGAAAGTCGGCATCTA, the PBM binding z-score amounted to 0.894.
The same measure, in the same setting: under CAGCCTAGGTCGGGGCCAGTATAGGAGGAACGTT stands -0.979; under CGAACTAGATCAAGGACAGTGAATCTCCGCACGC, -0.11.
Sequence CGTCCAAGGTCAAGGTCAGCGAAAGAGACTCGAA registered a PBM binding z-score of 0.201.
As for CAGCCTAGGTCAAGGCCAGTATAGGAGGAACGTT, the PBM binding z-score was -0.75.
As to ATACCAAGGTGATCGTGAGGTGGTTGATACTAAC, the PBM binding z-score came to 0.272.
The same measure, in the same setting: the same measure for CAAACTAGGTCGCAGAGGTCAAAGTCCGTGCGTA: 2.76; for ATCTCTAAGTAAGACTCAGTTCAGTGAAGAACGC: 0.885; for CGTCAAAGTTCAACTAAGGTAACGGAAAGCACGC: 0.489.
The same measure, in the same setting: the same measure for TCTTGTAGATTAAAGGTTAAGAAAGCCGAAGCCT: 0.866; for TCGTATAGGTAAAGGTGAAAGTCGAACGATATGA: 0.89; for CCTGCTAGGTCAATGGTCAACTAAAGCAGCTCGC: 0.116.
Take TCTCGGACGACACGAAGGTCAGAGCTTTCCAGAG: the PBM binding z-score was -1.3.
Same read-out and setting: the same measure for AAAGACAGGTGATGAAGGTAACTCAGGCTATCAT: 0.665; for TCTTGTAGTTCAGCAGGTTAAGAAAGCTGGCCAA: -0.927; for TAGAGTAGGTTAGTCGGGGCATTCAGCCAACATA: 0.961.
On the same count and under the same terms, the same measure for CGTCCAAGGTCAGAGAGGTAAGTGAATGCCGAGT: -0.583.
Still for that read-out and setting: the same measure for CCGACTGTGGCAAAGGTTACCATACTCAGTACGA: 0.000701; for CAGCCGAGGTCAGGGCCAGTATAGGAGGAACGTT: 0.298.
With CCAACTAGGTCAAGGTCAAAGTCGGTTTGTGCCA, the PBM binding z-score is 1.26.
With CCTAGCAGGCCCATCTGGGTCACTCAAGGCTTGA, the PBM binding z-score was -1.01.
As for CATCAAAGTTCAACTAAGGTAACGTAAAGCACGC, the PBM binding z-score was 1.26.
Still for that read-out and setting: the same measure for ACTAGCTGGTCAGCTGAGGTCACACACAATTCGG: 0.106.
With TCTTGTAGATCAACAGGAGGTTGAGAAAGATCGA, the PBM binding z-score came to 0.852.
The same measure, in the same setting: the same measure for CTACCAAGGTGAACAAGGTCGTGGATTACTATTC: 1.26; for ACTCGGAGGACAAAGGTCAGAGCTACGCCAGTGA: 0.709.
The same measure, in the same setting: under TCTTGTAGATCAATAGAGTTTAAGAAAGTGCGCT stands 0.851; under TAGCCCAGGTCATGCGGGCCAGTATAGTGTCGGC, -0.0508.
On the same count and under the same terms, under AGAACAAGGGCAATGAGTTGATAGCACGGGTGGC stands 0.287; under CCTACTGGGCCACGAAAGGTCATTGAATCAGTGA, 0.0728.
The sequence GCTTGTTGATCAAGGTTAAGAAAGACTAAGCTAA came in with a PBM binding z-score of 0.234.
On the same count and under the same terms, under CCTACTGGGCCAAGGACATTGATCAGTCAAAGCA stands -0.364; under AGAATGAGGTTATACCTAGATCAGGGAAGAAAGT, 1.05.
